From the supplement of paper PMC8728848
Shown is part of a subset that was picked to be rich in the strongest signals.

Key:
Test in all cases: glycan array binding signal (z-score within array); higher = stronger binding
Details in all cases: glycan notation: IUPAC condensed, linker removed
[1] = molecular target: GlcNAc(b1-3)Gal(b1-4)GlcNAc(b1-2)Man(a1-3)[GlcNAc(b1-3)Gal(b1-4)GlcNAc(b1-2)Man(a1-6)]Man(b1-4)GlcNAc(b1-4)GlcNAc
Summary of the method: (§1)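 The binding signal is a Z-score computed within each array. Data were drawn from 3228 arrays in the Consortium for Functional Glycomics database, restricted to those with a known protein sequence. Scores were averaged over arrays of the same protein sequence at different concentrations or buffers, and over linkers, and negative values can be taken as non-binding.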

[2] = molecular target: GlcNAc(b1-3)Gal(b1-4)GlcNAc(b1-3)Gal(b1-4)GlcNAc(b1-2)Man(a1-3)[GlcNAc(b1-3)Gal(b1-4)GlcNAc(b1-3)Gal(b1-4)GlcNAc(b1-2)Man(a1-6)]Man(b1-4)GlcNAc(b1-4)[Fuc(a1-6)]GlcNAc
Summary of the method: as §1

[3] = molecular target: Man(a1-2)Man(a1-2)Man(a1-6)[Man(a1-3)]Man
Summary of the method: as §1

Man(a1-2)Man(a1-3)Man = molecular target: Man(a1-2)Man(a1-3)Man
Summary of the method: as §1

[4] = molecular target: Neu5Ac(a2-3)Gal(b1-3)GlcNAc6S
Summary of the method: as §1

[5] = molecular target: Neu5Ac(a2-3)Gal(b1-4)GlcNAc(b1-2)Man(a1-3)[GlcNAc(b1-4)][Neu5Ac(a2-3)Gal(b1-4)GlcNAc(b1-2)Man(a1-6)]Man(b1-4)GlcNAc(b1-4)GlcNAc
Summary of the method: as §1

[6] = molecular target: Neu5Ac(a2-3)Gal(b1-4)[Fuc(a1-3)]GlcNAc(b1-3)Gal(b1-4)GlcNAc
Summary of the method: as §1

[7] = molecular target: Neu5Ac(a2-3)Gal(b1-4)[Fuc(a1-3)]GlcNAc(b1-3)Gal(b1-4)[Fuc(a1-3)]GlcNAc(b1-3)Gal(b1-4)[Fuc(a1-3)]GlcNAc
Summary of the method: as §1

[8] = molecular target: Neu5Ac(a2-6)Gal(b1-4)GlcNAc(b1-2)Man(a1-6)Man(b1-4)GlcNAc(b1-4)GlcNAc
Summary of the method: as §1

[9] = molecular target: Neu5Ac(a2-6)Gal(b1-4)GlcNAc(b1-3)Gal(b1-4)GlcNAc(b1-2)Man(a1-3)[Neu5Ac(a2-6)Gal(b1-4)GlcNAc(b1-3)Gal(b1-4)GlcNAc(b1-2)Man(a1-6)]GalNAc
Summary of the method: as §1

[10] = molecular target: Neu5Ac(a2-6)Gal(b1-4)GlcNAc(b1-3)Gal(b1-4)GlcNAc(b1-3)Gal(b1-4)GlcNAc
Summary of the method: as §1

[11] = molecular target: Neu5Ac(b2-6)Gal(b1-4)GlcNAc
Summary of the method: as §1

[12] = molecular target: Neu5Gc(a2-3)Gal(b1-4)[Fuc(a1-3)]GlcNAc
Summary of the method: as §1

[13] = molecular target: Fuc(a1-2)Gal(b1-3)GlcNAc(b1-3)[Neu5Ac(a2-6)Gal(b1-4)GlcNAc(b1-6)]Gal(b1-4)Glc
Summary of the method: as §1

[14] = molecular target: Fuc(a1-2)Gal(b1-3)[Fuc(a1-4)]GlcNAc(b1-2)Man(a1-3)[Fuc(a1-2)Gal(b1-3)[Fuc(a1-4)]GlcNAc(b1-2)Man(a1-6)]Man(b1-4)GlcNAc(b1-4)[Fuc(a1-6)]GlcNAc(b1-4)[Fuc(a1-6)]GlcNAc
Summary of the method: as §1

Fuc(a1-2)Gal(b1-4)Glc = molecular target: Fuc(a1-2)Gal(b1-4)Glc
Summary of the method: as §1

Fuc(a1-2)Gal(b1-4)Glc6S = molecular target: Fuc(a1-2)Gal(b1-4)Glc6S
Summary of the method: as §1

Fuc(a1-2)Gal(b1-4)GlcNAc = molecular target: Fuc(a1-2)Gal(b1-4)GlcNAc
Summary of the method: as §1

[15] = molecular target: Fuc(a1-2)Gal(b1-4)GlcNAc(b1-3)[Fuc(a1-2)Gal(b1-4)GlcNAc(b1-6)]GalNAc
Summary of the method: as §1

[16] = molecular target: Fuc(a1-2)Gal(b1-4)GlcNAc(b1-6)GalNAc
Summary of the method: as §1

[17] = molecular target: Fuc(a1-2)Gal(b1-4)GlcNAc6S
Summary of the method: as §1

[18] = molecular target: Fuc(a1-2)Gal(b1-4)[Fuc(a1-3)]GlcNAc(b1-2)Man(a1-3)[Fuc(a1-2)Gal(b1-4)[Fuc(a1-3)]GlcNAc(b1-2)Man(a1-6)]Man(b1-4)GlcNAc(b1-4)[Fuc(a1-6)]GlcNAc
Summary of the method: as §1

[19] = molecular target: Fuc(a1-2)Gal6S(b1-3)GlcNAc
Summary of the method: as §1

Fuc(a1-2)Gal6S(b1-4)Glc = molecular target: Fuc(a1-2)Gal6S(b1-4)Glc
Summary of the method: as §1

[20] = molecular target: Fuc(a1-2)Gal6S(b1-4)Glc6S
Summary of the method: as §1

Fuc(a1-2)[Gal(a1-3)]Gal = molecular target: Fuc(a1-2)[Gal(a1-3)]Gal
Summary of the method: as §1

[21] = molecular target: Fuc(a1-2)[Gal(a1-3)]Gal(b1-4)GlcNAc(b1-2)Man(a1-3)[Fuc(a1-2)[Gal(a1-3)]Gal(b1-4)GlcNAc(b1-2)Man(a1-6)]Man(b1-4)GlcNAc(b1-4)GlcNAc
Summary of the method: as §1

[22] = molecular target: Fuc(a1-2)[Gal(a1-3)]Gal(b1-4)[Fuc(a1-3)]GlcNAc(b1-3)GalNAc
Summary of the method: as §1

[23] = molecular target: Fuc(a1-2)[Gal(a1-4)]Gal(b1-4)GalNAc
Summary of the method: as §1

[24] = molecular target: Fuc(a1-2)[Gal(a1-4)]Gal(b1-4)GlcNAc
Summary of the method: as §1

[25] = molecular target: Fuc(a1-2)[GalNAc(a1-4)]Gal(b1-4)GlcNAc
Summary of the method: as §1

[26] = molecular target: Fuc(a1-3)[Gal(b1-4)]GlcNAc(b1-6)[Gal(b1-3)GlcNAc(b1-3)]Gal(b1-4)Glc
Summary of the method: as §1

[27] = molecular target: Fuc(a1-3)[GalNAc(b1-4)]GlcNAc6S
Summary of the method: as §1

[28] = molecular target: Gal(a1-3)Gal(b1-4)GlcNAc(b1-2)Man(a1-3)[Gal(a1-3)Gal(b1-4)GlcNAc(b1-2)Man(a1-6)]Man(b1-4)GlcNAc(b1-4)GlcNAc
Summary of the method: as §1

[29] = molecular target: Gal(a1-4)Gal(b1-4)GlcNAc(b1-2)Man(a1-3)[Gal(a1-4)Gal(b1-4)GlcNAc(b1-2)Man(a1-6)]Man(b1-4)GlcNAc(b1-4)GlcNAc
Summary of the method: as §1

Gal(a1-4)GlcNAc = molecular target: Gal(a1-4)GlcNAc
Summary of the method: as §1

[30] = molecular target: Gal(b1-3)GalNAc(b1-4)[Neu5Ac(a2-3)]Gal(b1-4)Glc
Summary of the method: as §1

[31] = molecular target: Gal(b1-3)GlcNAc(a1-6)Gal(b1-4)GlcNAc
Summary of the method: as §1

[32] = molecular target: Gal(b1-3)GlcNAc(b1-2)Man(a1-3)[Gal(b1-3)GlcNAc(b1-2)Man(a1-6)]Man(b1-4)GlcNAc(b1-4)GlcNAc
Summary of the method: as §1

[33] = molecular target: Gal(b1-3)GlcNAc(b1-2)Man(a1-3)[Gal(b1-3)GlcNAc(b1-2)Man(a1-6)]Man(b1-4)GlcNAc(b1-4)[Fuc(a1-6)]GlcNAc
Summary of the method: as §1

[34] = molecular target: Gal(b1-3)[Fuc(a1-4)]GlcNAc(b1-6)GalNAc
Summary of the method: as §1

[35] = molecular target: Gal(b1-3)[Neu5Ac(a2-6)]GlcNAc(a1-4)Gal(b1-4)Glc
Summary of the method: as §1

[36] = molecular target: Gal(b1-3)[Neu5Ac(a2-6)]GlcNAc(b1-4)Gal(b1-4)Glc
Summary of the method: as §1

B1: DrGal9 (Danio rerio) (protein)
chain: MAFYQQPPYYNPRIPFSGPIQGGLQDGKSIIISGRVLPGANRFHVNLQCGSHSEANVALHFNPRYEDTDYVVNNSYLNRTWGSEERKYESPFAQGQTFTLQILVAQDKYKISTNGRHFMDYKHRIPFTQVDTVAVEGMVEVNSVAFQNPAGFIPPQAGYAPQYAVPPGCGFPAFPSAPNYTIPHKTVMNGGLHPGKNIVINGVVNPNAKSIIFNLCYRSGIAFHYNPRFDENVVVRNTNQMEKWGAEERFGGLPFHKGQPFQVTISCNPQHYNVFVNGKQEHTYKHRYTKLNDIDILEICGDLQLTSVQA
With B1 the “glycan array binding signal (z-score)” value [1] was 1.73, the “glycan array binding signal (z-score)” value [2] was 3.13 and the “glycan array binding signal (z-score)” value [3] was -0.361. For the same binder, the “glycan array binding signal (z-score)” value (Man(a1-2)Man(a1-3)Man) was -0.396, the “glycan array binding signal (z-score)” value [4] was -0.144 and the “glycan array binding signal (z-score)” value [5] was 0.144. For the same binder, the “glycan array binding signal (z-score)” value [6] was -0.356, the “glycan array binding signal (z-score)” value [7] was -0.384 and the “glycan array binding signal (z-score)” value [8] was -0.399. The “glycan array binding signal (z-score)” value [9] was 1.22, the “glycan array binding signal (z-score)” value [10] was 0.598 and the “glycan array binding signal (z-score)” value [11] was -0.398. For the same binder, the “glycan array binding signal (z-score)” value [12] was -0.351.

B2: UEA-I (Ulex europaeus), P22972 (protein)
chain: SDDLSFKFKNFSQNGKDLSFQGDASVIETGVLQLNKVGNNLPDETGGIARYIAPIHIWNCNTGEVASFITSFSFFMETSANPKAATDGLTFFLAPPDSPLRRAGGYFGLFEDTKDNDSSYQTVAVEFDTIGSPVNFDDPGFPHIGIDVNRVKSINAERWNKRYGLNNVANVEIIYEASSKTLTASLTYPSDQTSISVTSIVDLKEILPEWVSVGFSGGTYIGRQATHEVLNWYFTSNLINTNS
For B2, the “glycan array binding signal (z-score)” value [13] was -0.101, the “glycan array binding signal (z-score)” value [14] was -0.186 and the “glycan array binding signal (z-score)” value (Fuc(a1-2)Gal(b1-4)Glc) was 4.65. The “glycan array binding signal (z-score)” value (Fuc(a1-2)Gal(b1-4)Glc6S) was 8.87, the “glycan array binding signal (z-score)” value (Fuc(a1-2)Gal(b1-4)GlcNAc) was 5.04 and the “glycan array binding signal (z-score)” value [15] was 5.44. The “glycan array binding signal (z-score)” value [16] was 4.28, the “glycan array binding signal (z-score)” value [17] was 5.67 and the “glycan array binding signal (z-score)” value [18] was -0.035. The “glycan array binding signal (z-score)” value [19] was -0.194, the “glycan array binding signal (z-score)” value (Fuc(a1-2)Gal6S(b1-4)Glc) was 4.67 and the “glycan array binding signal (z-score)” value [20] was 5.33. The “glycan array binding signal (z-score)” value (Fuc(a1-2)[Gal(a1-3)]Gal) was -0.199, the “glycan array binding signal (z-score)” value [21] was -0.194 and the “glycan array binding signal (z-score)” value [22] was -0.022. The “glycan array binding signal (z-score)” value [23] was 5.51, the “glycan array binding signal (z-score)” value [24] was 5.58 and the “glycan array binding signal (z-score)” value [25] was 5.17. For the same binder, the “glycan array binding signal (z-score)” value [26] was -0.103, the “glycan array binding signal (z-score)” value [27] was -0.217 and the “glycan array binding signal (z-score)” value [28] was -0.163. The “glycan array binding signal (z-score)” value [29] was 0.015, the “glycan array binding signal (z-score)” value (Gal(a1-4)GlcNAc) was -0.168 and the “glycan array binding signal (z-score)” value [30] was -0.207. The “glycan array binding signal (z-score)” value [31] was -0.139, the “glycan array binding signal (z-score)” value [32] was -0.101 and the “glycan array binding signal (z-score)” value [33] was -0.16. For the same binder, the “glycan array binding signal (z-score)” value [34] was -0.098, the “glycan array binding signal (z-score)” value [35] was -0.409 and the “glycan array binding signal (z-score)” value [36] was -0.234.
